# Source: PubChem BioAssay
# Shown are actives, neighbours in structure and some others; about 9% of the full set was active somewhere.
# 12-LOX inh: blocks human arachidonate 12S-lipoxygenase; purified 12hLO, xylenol orange hydroperoxide absorbance; Potency, µM (highest dose often 108 µM), inactives show at the top dose activity change, negative = inhibition, hits mostly inhibitors; 580,000 tested, 1.1% active; further: on the % scale 0 is the no-effect control and ±100 the full control effect
#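 Purified human 12hLO (150 nM final) in 25 mM Hepes, 0.01% Triton X-100, pH 7.0 was preincubated 15 min at room temperature with compound. Then 40 uM arachidonic acid was added, 30 min. Hydroperoxide was read by Fe-XO absorbance ratio 573/405 nm.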
# G9a inh: blocks human histone lysine methyltransferase G9a | G9a H3K9 monomethylation, AlphaScreen, 2 h | 350,000 tested, 8.8% active | Q96KQ7 | Potency, µM (top dose mostly 102 µM), for inactives: at the highest dose activity, negative = inhibition, usual class: inhibitors; further: on the % scale 0 is the no-effect control and ±100 the full control effect; nearly all actives have a fitted effect of over 75% in size
# Target sequence (Q96KQ7 913-1193 limits assumed): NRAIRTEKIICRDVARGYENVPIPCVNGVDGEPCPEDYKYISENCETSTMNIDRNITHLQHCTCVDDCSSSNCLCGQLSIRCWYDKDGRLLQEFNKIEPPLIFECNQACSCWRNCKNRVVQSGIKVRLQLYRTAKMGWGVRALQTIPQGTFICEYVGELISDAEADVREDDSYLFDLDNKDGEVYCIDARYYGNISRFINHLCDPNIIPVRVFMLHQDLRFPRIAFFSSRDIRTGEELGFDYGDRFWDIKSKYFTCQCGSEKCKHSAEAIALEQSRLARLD
#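 Methyltransferase reactions run at room temperature for 2 h (20 nM enzyme, 500 nM biotin-H3K9 peptide, 20 uM SAM) after a 15 min compound preincubation; product detected by AlphaScreen beads and anti-H3K9me1 antibody.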
# JMJD2A Tudor inh: inhibitors of human JMJD2A Tudor domain; AlphaScreen JMJD2A-Tudor / H3K4me3 peptide binding; O75164; Potency, µM (titrated, usually from 114 µM), without a hit: at the top dose activity change, negative = inhibition, most hits filed as inhibitors; 390,000 tested, 4.4% active; AID 504339; further: on the % scale 0 is the no-effect control and ±100 the full control effect; nearly all actives have a fitted effect of over 50% in size
# BAZ2B block: blocks human BAZ2B; AlphaScreen BAZ2B-H3K14Ac peptide displacement; Q9UIF8; 360,000 tested, 4.4% active; AID 504333; Potency, µM (top dose mostly 114 µM), for inactives: at the top dose activity change, negative = inhibition, hits mostly inhibitors; further: on the % scale 0 is the no-effect control and ±100 the full control effect; nearly all actives have a fitted effect of over 60% in size
#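 AlphaScreen displacement: compounds (up to 110uM) incubated 30 min at room temperature with a preformed 50 nM BAZ2B/50 nM biotinylated H3K14Ac peptide complex in PBS pH 7.4 with Tween-20. Donor and acceptor beads at 10 ug/mL final added, 20 min light-protected before reading.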
# PLK1 PBD inh: blocks phosphopeptide binding to human PLK1 polo-box domain; Potency, µM, for inactives: max response, negative = inhibition, usual class: inhibitors; P53350; 360,000 tested, 2.8% active; AID 720504; Plk1 PBD binding of FITC phosphopeptide, fluorescence polarization; further: series mostly up to about 57 µM; on the % scale 0 is the no-effect control and ±100 the full control effect; nearly all actives have a fitted effect of over 65% in size
# HP1b binding inh: inhibitors of HP1-beta chromodomain binding to methylated histone tails | P83916 | AlphaScreen HP1-beta / biotin-H3K9me3 peptide binding | Potency, µM (top dose mostly 114 µM), for the others: at the highest dose activity change, negative = inhibition, usual class: inhibitors | 390,000 tested, 0.56% active; further: nearly all actives have a fitted effect of over 70% in size
# Target sequence (P83916 whole entry, looked up): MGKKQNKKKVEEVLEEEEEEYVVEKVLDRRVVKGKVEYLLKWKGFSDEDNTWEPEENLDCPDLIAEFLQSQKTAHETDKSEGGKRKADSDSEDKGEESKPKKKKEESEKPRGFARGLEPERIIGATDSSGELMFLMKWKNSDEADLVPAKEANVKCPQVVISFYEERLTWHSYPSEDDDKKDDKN
#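 Compound inhibition of the preformed complex between 50 nM HP1-beta and 50 nM biotinylated H3K9me3 peptide was read by AlphaScreen. Buffer was PBS pH 7.4 with 0.01% Tween-20. Incubations ran 30 min at room temperature, with 10 ug/mL donor/acceptor beads.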
# Starred values were filed as active, the others as inactive; ? = inconclusive; nt = not tested or not shown; ! = not active in a repeat; [ ] = remark or other dose. The call rests on the fitted dose curve; in most records, active means well fitted curve in the direction sought with a large enough effect; inconclusive means small, poorly fitted or top-dose-only effect, or another doubt; inactive means no such curve, though single readings can be large; an effect the other way counts as inactive or inconclusive. Potency means the concentration at half of the fitted maximal effect.
SMILES,12-LOX inh,G9a inh,JMJD2A Tudor inh,BAZ2B block,PLK1 PBD inh,HP1b binding inh
CCOC(=O)C1=C(C)NC(=S)NC1c1ccc(-c2ccc(Cl)cc2)o1 (centres undefined),32µM*,?,-35%,-37%,-12%,17%
O=C(NCc1ccco1)c1cc2cc(Br)ccc2[nH]1,32µM*,nt,nt,nt,nt,nt
C=CCN(Cc1cccc(OCC)c1)C(=O)CC1C(=O)N(C)C(=O)N1C (centres undefined),32%,nt,nt,nt,nt,nt
O=C1N=C(N2C=CC(=C3C=CNC=C3)C=C2)/C(=C/N=NC(=O)c2ccccc2O)S1,-13%,71µM*,?,50µM*,-30%,45µM*
CCOC(=O)c1c(CC(C)C)csc1/N=C/C1C(=O)CCCC1=O,0%,50µM*,-27%,?,0%,0%
OCCCn1c(-c2ccccc2)csc1=Nc1ccccc1,-22%,22µM*,?,56µM*,1%,?
CCc1ccc(C(=O)CSc2nc(C)cc(=O)[nH]2)cc1,-11%,-29%,-4%,-18%,-19%,-4%
Cc1ccc2nccc(C(=O)N3CCCC(N4CCN(c5ccc(F)cc5)CC4)C3)c2c1 (centres undefined),nt,?,-12%,-17%,-2%,0%
O=C(/C=C/c1ccccc1)NC(=S)NNC(=O)c1cccnc1,0%,22µM*,-19%,-8%,-8%,23%
Cc1ccc(NC(C)c2cc(Cl)ccc2O)cc1 (centres undefined),0%,-38%[59 µM],?,50µM*,-16%,-29%
CC(Oc1ccc(Cl)cc1)C(=O)NNC(=S)NC(=O)c1ccco1 (centres undefined),45µM*,11µM*,-26%,4%,-23%,-6%
COc1ccc(CNC(=O)C[C@H]2C[C@H](C(=O)N3CCOCC3)[C@@]3(CCC4CCCC4)c4[nH]c5cc(-c6ccco6)ccc5c4CCN3C2=O)cc1OC,40µM*,nt,?,nt,-14%,-14%
CCCS(=O)(=O)c1nc(S(=O)(=O)c2ccc(C)cc2)c(N2CCCC2)s1,-8%,8%[12.7 µM],-6%,-7%,-21%,18%
CCc1cc(C(c2ccc(OC)c(OC)c2)N2CCN(CC)CC2)c(NC(=O)c2ccco2)s1 (centres undefined),16µM*,nt,nt,nt,nt,nt
O=c1[nH]c(SCc2ccc(Cl)cc2)nc2c1CCC2,-12%,-8%[59 µM],-4%,0%,-1%,26%
COc1cccc(CNc2ncnc3nc[nH]c23)c1,nt,nt,-11%,nt,nt,46%
CCN(CC)S(=O)(=O)c1cccc(C(=O)N2CC(O)CC2C(=O)OC)c1 (centres undefined),0%,7%,18%[11.4 µM],5%,30µM*,-3%
CO/N=C/C(=N\Nc1ccc(OC)cc1)C(=O)c1ccc(F)cc1,-17%,16%,-20%[11.4 µM],-6%,24µM*,-14%
CCOC(=O)c1c(C)c(C(=O)NCCc2ccccc2)c(C)n1C,5%,-40%,-24%,-14%,-12%,5%
COc1ccccc1N1CCN(/N=C/c2ccc([N+](=O)[O-])cc2)CC1,0%,18µM*,28µM*,18µM*,-5%,?
O=S(=O)(c1ccc2ccccc2c1)n1nc(-c2ccco2)nc1NCc1ccc(F)cc1,-29%,18µM*,-35%,?,nt,24%
Cc1ccc(C2NC(=O)N(CC(=O)Nc3ccc(Br)cc3F)C3=C2C(=O)OC3)cc1 (centres undefined),8.9µM*,nt,nt,nt,nt,nt
Cc1csc(NC(=O)NCC2CCCC(CNC(=O)Nc3nc(C)cs3)C2)n1 (centres undefined),?,14µM*,-29%,-30%,-7%,1%
COc1ccc(-n2cnnc2SCC(=O)Nc2cc(C(C)(C)C)nn2-c2ccccc2)cc1,10%,18%[12.7 µM],-4%,10%,-2%,25%
COC(=O)c1c(NC(=O)C(C)C)sc(C(=O)N2CCOCC2)c1C,-6%,45µM*,-9%,5%,?,-21%
SMILES,12-LOX inh,G9a inh,JMJD2A Tudor inh,BAZ2B block,PLK1 PBD inh,HP1b binding inh
Oc1ccccc1N=N/C(=N/Nc1ccccc1O)c1ccccc1,?,7%[2.33 µM],-35%,?,-15%,-2%
Cn1cccc1Cc1nnc(SCC(=O)Nc2ccccc2)n1-c1ccc(F)cc1,451%,45µM*,?,?,?,36%
COc1ccc(-n2nnnc2C2CCN(S(=O)(=O)c3ccc(F)cc3Cl)CC2)cc1,-44%,?,3%,2%,nt,44%
O=C(c1cccnc1Cl)N1CCOCC1,-1%,-5%,?,nt,19µM*,-16%
Cc1ccc(S(=O)(=O)N2CCN(c3nc(-c4ccc(CN5CCNCC5)s4)nc4ccccc34)CC2)cc1,nt,nt,?,nt,nt,-20%
COc1cccc(CNc2ccc3[nH]c(=O)[nH]c3c2)c1OCc1ccccc1Cl,-20%,nt,40µM*,13µM*,4%,?
O=C(N=Nc1c(O)[nH]c2ccc(F)cc12)C1COc2ccccc2O1 (centres undefined),4%,-2%,?,-19%,27µM*,-10%
COc1ccc(NC(=O)C(=O)NCCCn2ccnc2)cc1,0%,2%,-20%,-5%,-8%,-9%
CCC(=O)Nc1ccc(C2=Nn3c(nnc3C(C)C)SC2)cc1,?,14µM*,-1%,2%,24µM*,-12%
COCc1noc([C@@H]2CC(F)(F)CN2C(=O)Cc2c(C)noc2C)n1,39%,nt,nt,nt,nt,nt
O=C1CCCN1CCCNCC(=O)N1c2ccccc2Sc2ccccc21,-52%,?,10µM*,22µM*,-6%,?
Cc1ccc(C)c(OCCCCCn2ccnc2)c1,24%,?,?,?,0%,1%
CC(Oc1ccccc1Cl)C(=O)Nc1ccc(S(=O)(=O)Nc2nccs2)cc1 (centres undefined),-6%,56µM*,?,-9%,-23%,-21%
CNS(=O)(=O)c1cccc(C(=O)OCC(=O)Nc2ccc(Cl)cc2F)c1,-16%,8%,-8%,0%,-6%,11%
Cc1ccc(S(=O)(=O)N2CCC(C(=O)Nc3nnc(-c4ccco4)s3)CC2)cc1,6%[57.4 µM],-9%[12.7 µM],-16%,?,-7%,-7%
O=C(NC1CCCC1)C(c1ccncc1)N(C(=O)c1csnn1)C1CCCC1 (centres undefined),-11%,-7%,1%,-1%,4%,38%
CN(C(=S)NC(=O)c1ccc(F)cc1)C1CCCCC1,486%,16%,-24%,-26%,-21%,39%
O=c1cc(-c2ccc([N+](=O)[O-])cc2)nc2cc(-c3ccc(F)cc3)[nH]n12,20µM*,-8%[59 µM],-29%,3%,-26%,-5%
CCc1ccc(C(=O)COC(=O)CNC(=O)c2ccc(Br)o2)cc1,-9%,16%,-4%,-3%,4%,44%
